From the supplement of paper PMC10981050
Several values for one entry are separate records, joined by “and”; a condition that tells them apart may be missing. Equal values may be shown once. Where a name gives a salt, the structure may show the parent alone.

Assays:
Assay in all cases: cell viability relative to vehicle control; higher = less cytotoxic
Conditions in all cases: 10 µM
[1] = test system: K562
Procedure, shortened: (§1)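 CRISPR-edited mutant clones and isogenic wild-type clones from four leukaemia lines were screened against Selleck bioactive, kinase and epigenetic probe libraries, with identity-inconsistent compounds excluded. Each compound was acoustically dispensed at a single 10 µM dose into 384-well plates holding 2000 cells in 50 µL medium per well. After 48 h the supernatant was removed and CellTiter-Glo luminescence was read. Viability was expressed as percent of the on-plate vehicle control and analysed in Genedata Screener.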

[2] = test system: MARIMO
Procedure, shortened: as §1

[3] = test system: MOLM14
Procedure, shortened: as §1

[4] = test system: OCI-AML2
Procedure, shortened: as §1

Row | SMILES | cell viability ([1]; SRSF2 genotype: SRSF2 P95H/wt) | cell viability ([1]; SRSF2 genotype: SRSF2 wt/wt) [%] | cell viability ([2]; SRSF2 genotype: SRSF2 P95H/wt) [%] | cell viability ([2]; SRSF2 genotype: SRSF2 wt/wt) [%] | cell viability ([3]; SRSF2 genotype: SRSF2 P95H/wt) [%] | cell viability ([3]; SRSF2 genotype: SRSF2 wt/wt) [%] | cell viability ([4]; SRSF2 genotype: P95H/wt) [%] | cell viability ([4]; SRSF2 genotype: wt/wt) [%]
1 | C=C1CC[C@H]2[C@@H](C=C(C)C(=O)[C@@]3(O)C[C@H](C)[C@H](O)[C@@H]3[C@H]1O)C2(C)C [Lathyrol] | 94.9% and 95.9% | 96.9 | 92.5 | 102 | 97.1 | 96.8 | 105 | 99
2 | COc1ccc(C=O)cc1 [p-Anisaldehyde] | 107% and 99.7% | 111 | 103 | 103 | 105 | 104 | 97.2 | 117
3 | N#CC(C#N)=NNc1ccc(OC(F)(F)F)cc1 | 16.2% and 15.8% | 19.2 | 31.8 | 28 | 14.5 | 11.2 | 2.85 | 8.68
4 | C[N+](C)(C)CCCCCCCCCC[N+](C)(C)C [Decamethonium Bromide] | 100% and 109% | 111 | 98.9 | 102 | 102 | 101 | 120 | 102
5 | C[C@]12CC[C@H]3[C@@H](CCC4=CC(=O)C=C[C@@]43C)[C@@H]1CC[C@@H]2O [Boldenone] | 99.7% and 103% | 110 | 101 | 104 | 105 | 110 | 113 | 111
6 | CC(=O)Nc1ccc(Cc2ccc(NC(C)=O)cc2)cc1 | 104% and 107% | 107 | 105 | 106 | 106 | 104 | 104 | 113
7 | O=C(CBr)N1CC([N+](=O)[O-])([N+](=O)[O-])C1 | 86.2% and 82.7% | 81.4 | 85.5 | 101 | 88.6 | 88.7 | 94.3 | 114
8 | C[C@]12CC[C@H](O)C[C@@]1(O)CC[C@@H]1[C@@H]2CC[C@]2(C)[C@@H](C3=CC(=O)OC3)CC[C@]12O [Periplogenin] | 8.32% and 13% | 12.9 | 14.3 | 11.9 | 7.26 | 1.77 | 4.72 | 8.91
9 | CC(C)[C@]12O[C@H]1[C@@H]1O[C@]13[C@]1(O[C@H]1C[C@H]1C4=C(CC[C@@]13C)C(=O)OC4)[C@@H]2O [Triptolide] | 5.55% and 15% | 8.7 | 10.4 | 6.31 | 2.33 | 0.54 | 5.79 | 16
10 | CCCN1CCO[C@@H]2c3cc(O)ccc3OC[C@H]21 | 98% and 95.8% | 92.6 | 97.5 | 97 | 104 | 101 | 96.5 | 93.2
11 | CCNC(=O)C[C@@H]1N=C(c2ccc(Cl)cc2)c2cc(OC)ccc2-n2c(C)nnc21 | 72.5% and 71.1% | 73.3 | 38.9 | 41.3 | 30 | 28.7 | 24.7 | 37.5
12 | O=C(O)c1nn(Cc2ccc(Cl)cc2Cl)c2ccccc12 [Lonidamine] | 97% and 107% | 101 | 107 | 97.7 | 98.1 | 95.6 | 99.5 | 92.2
13 | CC(C)c1ccc(CO)cc1 [4-Isopropylbenzyl Alcohol] | 107% and 98.3% | 97.1 | 99.9 | 110 | 102 | 105 | 87.7 | 97.4
14 | CC[C@]12C=CCN3CC[C@]4(C(=C(C(=O)OC)C1)Nc1ccccc14)[C@@H]32 [Tabersonine hydrochloride] | 18.2% and 28.9% | 32.3 | 13 | 13.8 | 3.62 | 1.08 | 8.35 | 13.7
15 | CNCC(O)c1ccc(O)cc1 (stereo not drawn) [Synephrine HCl] | 102% and 114% | 108 | 110 | 99.8 | 104 | 111 | 108 | 101
16 | CC(=O)OC1CN2CCC1CC2 (stereo not drawn) [Aceclidine HCl] | 99.8% and 104% | 100 | 104 | 112 | 104 | 106 | 102 | 105
17 | Cc1c(N[C@@H](c2nnc(-c3ccc(C#N)cc3)o2)[C@H](C)O)ccc(C#N)c1Cl | 87.6% and 86.2% | 100 | 88.4 | 96.5 | 88.9 | 100 | 100 | 102
18 | Cc1cccc(C(C)c2c[nH]cn2)c1C (stereo not drawn) [Medetomidine HCl] | 97.2% and 99.8% | 95.1 | 95.1 | 107 | 101 | 102 | 97 | 113
19 | O=C(CBr)c1ccc(O)cc1 [PTP Inhibitor I] | 106% and 101% | 107 | 103 | 104 | 97.2 | 108 | 104 | 103
20 | CCCCCCC(=O)O[C@H]1CC[C@H]2[C@@H]3CCC4=CC(=O)CC[C@]4(C)[C@H]3CC[C@]12C [Testosterone Enanthate] | 91.4% and 86% | 88.5 | 66.5 | 61.8 | 50.1 | 20.5 | 23.7 | 25.8
21 | CCN(Cc1ccc(Cl)nc1)/C(=C/[N+](=O)[O-])NC [Nitenpyram] | 98.8% and 88.3% | 99.9 | 94.5 | 99 | 97.7 | 98.6 | 95.2 | 99.8
